Results: publication PMC5540273 (PLoS ONE, 2017)

tested on: FGFR3; settings: concentration: 1 μM,replicates: in singlicate; n = 1
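Also: KINOMEscan kinase panel screen.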

SMILES	%Inh
CN(C)CCOc1ccc(-c2cc(-c3c[nH]nc3-c3ccccn3)ccn2)cc1 [GW835314]	31%
CC(C)N1C(=O)Cc2cc(Nc3ncc(C(F)(F)F)c(NCc4cccc(S(C)(=O)=O)c4)n3)ccc21	43%
O=C(NCCNc1ccnc(NCc2ccc(F)cc2)n1)c1cc2ccccc2s1 [GSK1379944]	20%
CCn1c(-c2nonc2N)nc2c(C#CC(C)(C)O)nc(OCCN)cc21.Cl.Cl [GSK902056]	7%
Cc1occc1-c1nc(N)c(OC[C@@H](N)Cc2c[nH]c3ccccc23)cc1-c1cc2c(C)n[nH]c2cn1 [GSK1660450]	0%
Cl.Cl.NC[C@H](Cc1ccc(C(F)(F)F)cc1)NC(=O)c1cc(Br)c(-c2ccnc3[nH]ccc23)s1 [GSK1487252]	24%
C[C@@H]1CCN(C(=O)CC#N)C[C@@H]1N(C)c1ncnc2[nH]ccc12	0%
CNC(=O)c1ccccc1Sc1ccc2c(/C=C/c3ccccn3)n[nH]c2c1	81%
Cc1n[nH]c2ccc(-c3cc(OC[C@@H](N)Cc4ccccc4)cnc3-c3ccoc3)cc12.O=C(O)C(F)(F)F.O=C(O)C(F)(F)F [GSK507358]	0%
O=C(NCCCN1CCOC1=O)c1cnc(NCc2cc(Cl)ccc2Cl)nc1NC1CCCC1	19%
Cl.Cl.Nc1nc(-c2ccc3c(N)n[nH]c3c2)cc(N2CCCC(NC(=O)c3ccccc3)C2)n1 (stereo not drawn) [GSK2286775]	11%
Cc1cc(C(=O)Nc2ccc(Oc3ccc4nc(NC(=O)C5CC5)cn4n3)cc2)nn1-c1ccccc1	7%
CN(C)CC(O)COc1ccc(Nc2nccc(-c3cnn4nc(N5CCOCC5)ccc34)n2)cc1 (stereo not drawn) [GW767488]	3%
Cc1cc2cn[nH]c2cc1-c1cccc2c(N)c(C(N)=O)nnc12	0%
Nc1nc(Nc2ccccc2)cc(-c2ccc3c(N)n[nH]c3c2)n1 [GSK2225749]	18%
Cl.Oc1cc(-c2nc(-c3ccccc3)[nH]c2-c2ccncc2)ccc1Cl [SB-386023]	0%
C[C@@H](Oc1cc(-c2cnn(C3CCNCC3)c2)cnc1N)c1c(Cl)ccc(F)c1Cl	24%
C=CC(=O)Nc1cc2c(Nc3ccc(F)c(Cl)c3)ncnc2cc1OCCCN1CCOCC1 [GW781483]	0%
Cl.Cl.NC[C@H](CC1CCCCC1)NC(=O)c1cc(Br)c(-c2ccnc3[nH]ccc23)s1 [GSK1581427]	13%
Cc1ccc(-n2nc(C(C)(C)C)cc2NC(=O)Nc2ccc(OCCN3CCOCC3)c3ccccc23)cc1 [GW839464]	0%
CC(C)Nc1cc(-c2ccc3c(N)n[nH]c3c2)nc(N)n1 [GSK2221681]	5%
CCN(CC)CCCCNc1ncc2cc(-c3c(Cl)cccc3Cl)c(NC(=O)NC(C)(C)C)nc2n1	95.5%
Cc1ccc2c(-c3ccncc3)c(-c3ccc(F)cc3)nn2c1.Cl [GW461484]	4%
COc1ccc(C[C@@H](CN)NC(=O)c2cc(Br)c(-c3ccnc4[nH]ccc34)s2)cc1.Cl.Cl [GSK1389063]	69%
C[C@H]1Oc2cc(cnc2N)-c2c(nn(C)c2C#N)CN(C)C(=O)c2ccc(F)cc21	0%
CCN(CC)CCOc1ccc(Nc2ncc3cc(-c4c(Cl)cccc4Cl)c(=O)n(C)c3n2)cc1 [SB-601273]	100%
NC(=O)c1cc(-c2ccccc2)cc2c(C3CCNCC3)c[nH]c12 [GSK301362]	3%

tested on: FGFR4; settings: concentration: 1 μM,replicates: in singlicate; n = 1

SMILES	%Inh
CN(C)CCOc1ccc(-c2cc(-c3c[nH]nc3-c3ccccn3)ccn2)cc1 [GW835314]	8%
CC(C)N1C(=O)Cc2cc(Nc3ncc(C(F)(F)F)c(NCc4cccc(S(C)(=O)=O)c4)n3)ccc21	16%
O=C(NCCNc1ccnc(NCc2ccc(F)cc2)n1)c1cc2ccccc2s1 [GSK1379944]	79%
CCn1c(-c2nonc2N)nc2c(C#CC(C)(C)O)nc(OCCN)cc21.Cl.Cl [GSK902056]	0%
Cc1occc1-c1nc(N)c(OC[C@@H](N)Cc2c[nH]c3ccccc23)cc1-c1cc2c(C)n[nH]c2cn1 [GSK1660450]	0%
Cl.Cl.NC[C@H](Cc1ccc(C(F)(F)F)cc1)NC(=O)c1cc(Br)c(-c2ccnc3[nH]ccc23)s1 [GSK1487252]	57%
C[C@@H]1CCN(C(=O)CC#N)C[C@@H]1N(C)c1ncnc2[nH]ccc12	0%
CNC(=O)c1ccccc1Sc1ccc2c(/C=C/c3ccccn3)n[nH]c2c1	12%
Cc1n[nH]c2ccc(-c3cc(OC[C@@H](N)Cc4ccccc4)cnc3-c3ccoc3)cc12.O=C(O)C(F)(F)F.O=C(O)C(F)(F)F [GSK507358]	0%
O=C(NCCCN1CCOC1=O)c1cnc(NCc2cc(Cl)ccc2Cl)nc1NC1CCCC1	13%
Cl.Cl.Nc1nc(-c2ccc3c(N)n[nH]c3c2)cc(N2CCCC(NC(=O)c3ccccc3)C2)n1 (stereo not drawn) [GSK2286775]	0%
Cc1cc(C(=O)Nc2ccc(Oc3ccc4nc(NC(=O)C5CC5)cn4n3)cc2)nn1-c1ccccc1	13%
CN(C)CC(O)COc1ccc(Nc2nccc(-c3cnn4nc(N5CCOCC5)ccc34)n2)cc1 (stereo not drawn) [GW767488]	1%
Cc1cc2cn[nH]c2cc1-c1cccc2c(N)c(C(N)=O)nnc12	0%
Nc1nc(Nc2ccccc2)cc(-c2ccc3c(N)n[nH]c3c2)n1 [GSK2225749]	0%
Cl.Oc1cc(-c2nc(-c3ccccc3)[nH]c2-c2ccncc2)ccc1Cl [SB-386023]	0%
C[C@@H](Oc1cc(-c2cnn(C3CCNCC3)c2)cnc1N)c1c(Cl)ccc(F)c1Cl	0%
C=CC(=O)Nc1cc2c(Nc3ccc(F)c(Cl)c3)ncnc2cc1OCCCN1CCOCC1 [GW781483]	0%
Cl.Cl.NC[C@H](CC1CCCCC1)NC(=O)c1cc(Br)c(-c2ccnc3[nH]ccc23)s1 [GSK1581427]	16%
Cc1ccc(-n2nc(C(C)(C)C)cc2NC(=O)Nc2ccc(OCCN3CCOCC3)c3ccccc23)cc1 [GW839464]	0%
CC(C)Nc1cc(-c2ccc3c(N)n[nH]c3c2)nc(N)n1 [GSK2221681]	5%
CCN(CC)CCCCNc1ncc2cc(-c3c(Cl)cccc3Cl)c(NC(=O)NC(C)(C)C)nc2n1	28%
Cc1ccc2c(-c3ccncc3)c(-c3ccc(F)cc3)nn2c1.Cl [GW461484]	4%
COc1ccc(C[C@@H](CN)NC(=O)c2cc(Br)c(-c3ccnc4[nH]ccc34)s2)cc1.Cl.Cl [GSK1389063]	93.2%
C[C@H]1Oc2cc(cnc2N)-c2c(nn(C)c2C#N)CN(C)C(=O)c2ccc(F)cc21	0%
CCN(CC)CCOc1ccc(Nc2ncc3cc(-c4c(Cl)cccc4Cl)c(=O)n(C)c3n2)cc1 [SB-601273]	97.9%
NC(=O)c1cc(-c2ccccc2)cc2c(C3CCNCC3)c[nH]c12 [GSK301362]	9%
